# In PubChem BioAssay (EPA / NIEHS):
# Inconclusive results are not listed. More than one record can exist for a structure, and the calls need not agree. The source made the active and inactive calls. The calls were made as follows: active = hit-call score of the fitted dose curve at least 0.9, where 1 is the maximum; inconclusive = response in the unintended direction; inactive = score below 0.9.
# Legend:
# [1] = target: sheep Cyclooxygenase-1 (Cox1), PTGS1 (gene 443551) (UniProt P05979); assay: NVS_ENZ_oCOX1: NovaScreen (NVS) Enzymatic Assay for sheep Cyclooxygenase-1 (Cox1) (AID 2283239);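 also: actives reduce cyclooxygenase activity so potencies are for inhibitors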
# Method in brief: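 Native ovine seminal vesicle protein serves as enzyme source in this biochemical assay. Colorimetric signal is recorded 0.66 h after chemical addition, and decreases versus the DMSO control define activity.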
# [2] = NVS_IC_rCaBTZCHL: NovaScreen (NVS) Ion Channel Assay for Calcium Channel, Type L, Benzothiazepine Site (CaBTZCHL) (AID 2283337)
# Method in brief: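 Scintillation counting of filter-bound radioligand gave the read-out, with reduced binding versus DMSO scored as activity. Membranes came from rat cortex and were read 1.5 h after compound addition. Chemicals were screened first in duplicate at 25 uM.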
# [3] = target: human Adenosine A1 Receptor (AdoRA1), ADORA1 (gene 134) (UniProt P30542); assay: NVS_GPCR_hAdoRA1: NovaScreen (NVS) G Protein-Coupled Receptor Assay for human Adenosine A1 Receptor (AdoRA1) (AID 2283254)
# Method in brief: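 Radioligand competition binding on human cortical membranes, 1 h after compound addition; bound radioactivity read by filtration and scintillation counting. Loss of signal versus DMSO baseline scored as displacement; primary screen duplicate at 25 uM, actives retested in concentration series.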
# [4] = target: rat Peripheral-type Benzodiazepine Receptor (PBR), Tspo (gene 24230) (UniProt P16257); assay: NVS_MP_rPBR: NovaScreen (NVS) Membrane Protein Assay for rat Peripheral-type Benzodiazepine Receptor (PBR) (AID 2283335)
# Method in brief: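 Rat kidney membranes; radioligand binding with displacement, filter-based scintillation counting, 1 h incubation. Primary screen in duplicate at 25 uM, actives followed in concentration series; loss of binding vs DMSO.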
# [5] = target: Estrogen receptor (Homo sapiens) (UniProt P03372); assay: NVS_NR_hER: NovaScreen (NVS) Nuclear Receptor Binding Assay for human Estrogen Receptor (ER) (AID 2283348)
# Method in brief: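 Radioligand competitive displacement binding to estrogen receptor from MCF7 extract, cell-free; 18 h after dosing, scintillation read-out. Primary screen in duplicate at 25 uM; actives followed up in concentration series; loss of signal vs DMSO.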
# [6] = target: human Thromboxane A2 Receptor (TXA2), TBXA2R (gene 6915) (UniProt P21731); assay: NVS_GPCR_hTXA2: NovaScreen (NVS) G Protein-Coupled Receptor Assay for human Thromboxane A2 Receptor (TXA2) (AID 2283282);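 also: actives reduce bound radioligand signal relative to DMSO baseline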
# Method in brief: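 Biochem binding, human platelets, cell-free; competitive radioligand displacement; 1 h; filter radiodetection. 25 uM duplicate primary, conc. series secondary; DMSO neg. ctrl.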
# [7] = target: rat Thyrotropin Releasing Hormone Receptor (TRH), Trhr (gene 25570) (UniProt Q01717); assay: NVS_GPCR_rTRH: NovaScreen (NVS) G Protein-Coupled Receptor Assay for rat Thyrotropin Releasing Hormone Receptor (TRH) (AID 2283329);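 also: hit means lower bound tracer signal versus DMSO baseline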
# Method in brief: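 Competitive radioligand binding on rat forebrain membrane preparations, with filtration and scintillation readout after 4 h. Primary testing in duplicate at 25 uM; actives confirmed in concentration-response. DMSO defined baseline.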
# [8] = target: bovine Estrogen Receptor (ER), ESR1 (gene 407238) (UniProt P49884); assay: NVS_NR_bER: NovaScreen (NVS) Nuclear Receptor Binding Assay for bovine Estrogen Receptor (ER) (AID 2283345);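 also: actives lower the bound radioligand count which means they displace the ER ligand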
# Method in brief: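 Displacement of a radioligand from estrogen receptor in bovine uterine membrane preparations; scintillation signal taken at 18 hours, DMSO as baseline. Single-concentration duplicates (25 uM) preceded concentration-response follow-up of actives.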
# [9] = target: Estrogen receptor (Homo sapiens) (UniProt P03372); assay: OT_ER_ERaERa_1440: Odyssey Thera (OT) 24-hour HEK293T Protein-Complementation Assay for Estrogen Receptor-alpha/-alpha Homodimer (AID 2283349);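 also: hits raise fluorescence above DMSO for agonists and antagonists alike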
# Method in brief: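 HEK293T cells stably expressing the human ER alpha ligand-binding domain (aa 310-547) as a homodimer PCA were dosed for 24 hours. Fluorescence intensity was read by laser scanning cytometry, and gain of signal was fitted relative to DMSO vehicle.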
# [10] = target: Estrogen receptor (Homo sapiens) (UniProt P03372); assay: OT_ER_ERaERa_0480: Odyssey Thera (OT) 8-hour HEK293T Protein-Complementation Assay for Estrogen Receptor-alpha/-alpha Homodimer (AID 2283351);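 also: rise in fluorescence from reassembled reporter fragments on ERα LBD homodimer in nucleus or whole cell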
# Method in brief: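 HEK293T, stable ERα LBD (aa 310-547) PCA homodimer; 8 h compound exposure; fluorescence intensity, laser scanning cytometer; positive fitting direction, DMSO baseline.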
# [11] = target: chimpanzee Androgen Receptor (AR), AR (gene 747460) (UniProt O97775); assay: NVS_NR_cAR: NovaScreen (NVS) Nuclear Receptor Binding Assay for chimpanzee Androgen Receptor (AR) (AID 2283346);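 also: radioligand displacement from AR measured by scintillation counting in a cell-free assay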
# Method in brief: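 Radioligand binding to chimpanzee AR expressed in Sf9/Sf21 cells, cell-free, measured 72 h after dosing by lysate-based scintillation counting. Loss of signal vs DMSO; initial duplicate screen at 25 uM, actives retested in concentration series.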
# [12] = target: guinea pig Opioid, Kappa 1 Receptor (OpiateK), OPRK1 (gene 100135587) (UniProt P41144); assay: NVS_GPCR_gOpiateK: NovaScreen (NVS) G Protein-Coupled Receptor Assay for guinea pig Opioid, Kappa 1 Receptor (OpiateK) (AID 2283252);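 also: radioligand displacement from kappa opioid receptor in guinea pig cerebellar membranes; active means reduced radioligand binding relative to DMSO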
# Method in brief: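 Guinea pig cerebellar membranes, radioligand displacement with filter-based scintillation counting, 2 h after dosing. Primary screen single concentration 25 uM in duplicate; actives retested in concentration series; loss of binding fitted versus DMSO.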
# [13] = target: D(1A) dopamine receptor (Homo sapiens) (UniProt P21728); assay: NVS_GPCR_hDRD1: NovaScreen (NVS) G Protein-Coupled Receptor Assay for human Dopamine Receptor D1 (DRD1) (AID 2283269)
# Method in brief: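 Cell-free competition with radioligand, filter-trapped and scintillation-counted 1 h post-dose, using HEK293-derived human D1 preparation. Duplicate single-point testing at 25 uM first, then concentration series for actives; DMSO served as baseline, loss-of-signal scored.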
# [14] = target: Estrogen receptor (Homo sapiens) + Estrogen receptor beta (Homo sapiens) (UniProt P03372+Q92731); assay: OT_ER_ERaERb_0480: Odyssey Thera (OT) 8-hour HEK293T Protein-Complementation Assay for Estrogen Receptor-alpha/-beta Heterodimer (AID 2283352)
# Method in brief: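 Increase in mean fluorescence intensity, measured by laser scanning plate cytometry, reported ER-alpha/ER-beta LBD complementation in HEK293T cells after 8 h chemical exposure. DMSO served as baseline; basal signal is low, punctate and cytoplasmic.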
# [15] = target: human Neurokinin, NK2 Receptor, TACR2 (gene 6865) (UniProt P21452); assay: NVS_GPCR_hNK2: NovaScreen (NVS) G Protein-Coupled Receptor Assay for human Neurokinin, NK2 Receptor (AID 2283278);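 also: actives reduce bound radioligand signal relative to DMSO baseline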
# Method in brief: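 Cell-free radioligand binding using receptor protein extracted from CHO cells; readings taken 4 hours after chemical dosing by filter-based scintillation counting. Primary screen ran single concentration (25 uM) in duplicate; actives followed up in concentration series, loss-of-signal versus DMSO baseline.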
# [16] = target: Androgen Receptor/SRC-1 Co-activator, AR (gene 367) (UniProt P10275); assay: OT_AR_ARSRC1_0960: Odyssey Thera (OT) 16-hour HEK293T Protein-Complementation Assay for Androgen Receptor/SRC-1 Co-activator (AID 2283353);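 also: actives raise the signal above DMSO so potency reflects increased AR and SRC-1 complex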
# Method in brief: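 Split-Venus PCA, AR/SRC-1 fusions, stable HEK293T; 16 h compound exposure; imaged at 488 and 635 nm; N/C ratio (488 nm channel), min 400 cells/image; positive-direction fit, DMSO baseline.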
# bovine Estrogen Receptor (ER), ESR1 (gene 407238), sequence (P49884 whole entry, looked up): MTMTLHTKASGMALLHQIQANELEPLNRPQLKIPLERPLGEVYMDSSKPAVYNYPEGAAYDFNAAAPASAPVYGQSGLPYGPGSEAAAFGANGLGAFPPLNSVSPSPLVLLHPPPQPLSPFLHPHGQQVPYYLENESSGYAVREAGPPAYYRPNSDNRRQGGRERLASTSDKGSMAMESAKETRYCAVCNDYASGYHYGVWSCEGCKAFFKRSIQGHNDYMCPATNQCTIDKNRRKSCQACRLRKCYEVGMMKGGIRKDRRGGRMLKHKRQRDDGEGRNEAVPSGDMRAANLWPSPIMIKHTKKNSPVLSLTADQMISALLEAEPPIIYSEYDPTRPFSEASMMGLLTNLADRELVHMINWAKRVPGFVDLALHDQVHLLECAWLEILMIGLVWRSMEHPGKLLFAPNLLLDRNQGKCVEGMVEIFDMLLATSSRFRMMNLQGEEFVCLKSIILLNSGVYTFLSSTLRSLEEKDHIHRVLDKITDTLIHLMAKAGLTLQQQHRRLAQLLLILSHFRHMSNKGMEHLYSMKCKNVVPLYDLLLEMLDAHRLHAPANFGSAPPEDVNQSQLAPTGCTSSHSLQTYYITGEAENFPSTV
# sheep Cyclooxygenase-1 (Cox1), PTGS1 (gene 443551), sequence (P05979 whole entry, looked up): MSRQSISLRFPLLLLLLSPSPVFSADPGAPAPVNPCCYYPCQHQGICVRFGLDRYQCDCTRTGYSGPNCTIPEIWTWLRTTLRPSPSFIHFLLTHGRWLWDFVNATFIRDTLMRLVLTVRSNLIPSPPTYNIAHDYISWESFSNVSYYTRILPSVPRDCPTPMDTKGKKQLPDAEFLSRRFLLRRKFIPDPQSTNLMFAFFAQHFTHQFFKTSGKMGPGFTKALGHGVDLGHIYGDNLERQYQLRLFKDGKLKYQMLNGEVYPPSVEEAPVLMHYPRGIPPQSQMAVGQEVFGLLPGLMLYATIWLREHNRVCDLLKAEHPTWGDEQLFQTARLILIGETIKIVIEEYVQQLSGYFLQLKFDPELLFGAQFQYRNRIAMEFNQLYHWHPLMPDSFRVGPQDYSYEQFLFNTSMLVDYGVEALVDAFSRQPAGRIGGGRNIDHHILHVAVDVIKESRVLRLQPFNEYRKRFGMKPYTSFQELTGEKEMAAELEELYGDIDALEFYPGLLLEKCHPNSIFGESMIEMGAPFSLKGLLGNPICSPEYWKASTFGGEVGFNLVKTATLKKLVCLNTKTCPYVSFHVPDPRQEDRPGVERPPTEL
# Estrogen receptor (Homo sapiens), sequence (P03372 whole entry, looked up, the tested form may be a part): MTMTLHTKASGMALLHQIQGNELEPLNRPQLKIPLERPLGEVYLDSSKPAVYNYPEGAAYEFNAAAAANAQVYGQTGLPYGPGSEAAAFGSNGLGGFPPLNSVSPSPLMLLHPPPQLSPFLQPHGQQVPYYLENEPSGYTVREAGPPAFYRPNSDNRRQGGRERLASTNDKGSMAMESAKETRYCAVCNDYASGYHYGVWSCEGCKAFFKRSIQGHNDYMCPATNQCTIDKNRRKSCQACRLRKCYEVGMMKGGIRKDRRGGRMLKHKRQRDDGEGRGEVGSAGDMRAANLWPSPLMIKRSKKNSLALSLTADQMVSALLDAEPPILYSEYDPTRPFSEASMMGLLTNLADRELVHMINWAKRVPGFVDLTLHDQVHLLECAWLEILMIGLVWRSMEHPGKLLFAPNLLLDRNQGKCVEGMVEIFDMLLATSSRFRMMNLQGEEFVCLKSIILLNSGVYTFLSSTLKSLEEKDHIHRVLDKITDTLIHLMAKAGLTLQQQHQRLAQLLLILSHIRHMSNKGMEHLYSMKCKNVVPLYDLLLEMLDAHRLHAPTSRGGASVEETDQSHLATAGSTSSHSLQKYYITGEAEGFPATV
# human Thromboxane A2 Receptor (TXA2), TBXA2R (gene 6915), sequence (P21731 whole entry, looked up): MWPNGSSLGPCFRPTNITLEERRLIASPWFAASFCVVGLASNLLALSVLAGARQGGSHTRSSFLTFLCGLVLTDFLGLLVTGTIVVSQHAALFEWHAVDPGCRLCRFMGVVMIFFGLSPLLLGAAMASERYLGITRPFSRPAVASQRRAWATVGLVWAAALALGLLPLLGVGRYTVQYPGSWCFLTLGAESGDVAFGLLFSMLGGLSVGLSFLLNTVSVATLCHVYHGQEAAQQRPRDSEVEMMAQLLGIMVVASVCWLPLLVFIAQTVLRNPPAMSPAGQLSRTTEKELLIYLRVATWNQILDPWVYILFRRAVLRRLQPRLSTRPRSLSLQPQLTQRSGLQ
# rat Thyrotropin Releasing Hormone Receptor (TRH), Trhr (gene 25570), sequence (Q01717 whole entry, looked up): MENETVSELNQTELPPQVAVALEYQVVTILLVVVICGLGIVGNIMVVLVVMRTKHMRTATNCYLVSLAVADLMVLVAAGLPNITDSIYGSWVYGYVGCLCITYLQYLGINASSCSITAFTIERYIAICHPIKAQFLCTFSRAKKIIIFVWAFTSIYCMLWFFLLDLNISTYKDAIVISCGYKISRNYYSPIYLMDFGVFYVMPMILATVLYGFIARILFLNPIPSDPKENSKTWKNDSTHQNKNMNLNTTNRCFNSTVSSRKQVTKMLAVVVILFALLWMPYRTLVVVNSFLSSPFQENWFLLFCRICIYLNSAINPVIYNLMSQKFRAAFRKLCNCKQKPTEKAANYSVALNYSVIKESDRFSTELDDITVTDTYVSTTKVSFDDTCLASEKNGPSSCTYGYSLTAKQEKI
# D(1A) dopamine receptor (Homo sapiens), sequence (P21728 whole entry, looked up): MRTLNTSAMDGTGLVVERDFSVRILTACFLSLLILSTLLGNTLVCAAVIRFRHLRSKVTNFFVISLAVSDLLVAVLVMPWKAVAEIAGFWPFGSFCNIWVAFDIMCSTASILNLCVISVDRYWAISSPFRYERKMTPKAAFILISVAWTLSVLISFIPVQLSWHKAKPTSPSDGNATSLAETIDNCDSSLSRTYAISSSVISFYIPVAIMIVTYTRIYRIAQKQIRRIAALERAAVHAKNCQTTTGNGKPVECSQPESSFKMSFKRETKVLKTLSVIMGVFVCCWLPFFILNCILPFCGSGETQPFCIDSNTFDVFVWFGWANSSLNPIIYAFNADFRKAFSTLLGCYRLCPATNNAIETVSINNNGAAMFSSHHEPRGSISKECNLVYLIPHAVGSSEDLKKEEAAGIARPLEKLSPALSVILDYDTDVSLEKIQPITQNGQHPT
# Estrogen receptor (Homo sapiens) + Estrogen receptor beta (Homo sapiens), sequence (P03372 whole entry, looked up, the tested form may be a part): as the sequence (P03372 whole entry, looked up, the tested form may be a part) above
# Estrogen receptor (Homo sapiens) + Estrogen receptor beta (Homo sapiens), sequence (Q92731 whole entry, looked up, the tested form may be a part): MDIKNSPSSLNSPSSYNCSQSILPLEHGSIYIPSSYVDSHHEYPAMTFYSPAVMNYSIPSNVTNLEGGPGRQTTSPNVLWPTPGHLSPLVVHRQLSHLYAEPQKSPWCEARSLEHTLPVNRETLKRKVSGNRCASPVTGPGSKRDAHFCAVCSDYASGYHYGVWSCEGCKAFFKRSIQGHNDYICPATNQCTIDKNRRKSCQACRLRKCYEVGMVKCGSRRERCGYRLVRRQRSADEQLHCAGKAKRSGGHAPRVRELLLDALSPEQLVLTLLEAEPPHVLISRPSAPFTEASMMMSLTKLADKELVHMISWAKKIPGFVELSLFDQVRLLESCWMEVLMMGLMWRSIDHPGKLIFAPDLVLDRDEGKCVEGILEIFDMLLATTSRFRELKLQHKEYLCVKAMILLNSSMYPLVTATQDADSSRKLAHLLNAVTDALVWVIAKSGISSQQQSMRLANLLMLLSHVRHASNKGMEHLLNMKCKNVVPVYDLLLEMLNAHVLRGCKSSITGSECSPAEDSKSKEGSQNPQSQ
# rat Peripheral-type Benzodiazepine Receptor (PBR), Tspo (gene 24230), sequence (P16257 whole entry, looked up): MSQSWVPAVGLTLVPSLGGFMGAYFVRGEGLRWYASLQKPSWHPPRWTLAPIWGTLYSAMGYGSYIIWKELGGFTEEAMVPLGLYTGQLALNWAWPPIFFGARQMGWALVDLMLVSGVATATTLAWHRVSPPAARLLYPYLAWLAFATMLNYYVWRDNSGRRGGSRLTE
# human Adenosine A1 Receptor (AdoRA1), ADORA1 (gene 134), sequence (P30542 whole entry, looked up): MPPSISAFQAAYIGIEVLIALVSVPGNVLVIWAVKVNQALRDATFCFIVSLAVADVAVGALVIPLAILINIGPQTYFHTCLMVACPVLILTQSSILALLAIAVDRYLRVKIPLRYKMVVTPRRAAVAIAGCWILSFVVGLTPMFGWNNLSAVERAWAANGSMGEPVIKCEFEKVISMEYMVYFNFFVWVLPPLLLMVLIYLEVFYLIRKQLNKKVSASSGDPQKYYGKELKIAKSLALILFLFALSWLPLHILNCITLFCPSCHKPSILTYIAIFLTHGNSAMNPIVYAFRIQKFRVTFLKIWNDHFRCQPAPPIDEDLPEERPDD
structure (smiles),measurement,setting,value
CCO[Si](CCCN=C=O)(OCC)OCC,outcome,[1],inactive
same,outcome,[2],inactive
O=C(Nc1ccccc1SSc1ccccc1NC(=O)c1ccccc1)c1ccccc1,AC50,[3],25 µM (active)
same,outcome,[4],inactive
same,outcome,[5],inactive
Cc1ccc(N)c([N+](=O)[O-])c1,outcome,[6],inactive
CC(=O)OC(C)C,outcome,[7],inactive
same,outcome,[8],inactive
same,outcome,[5],inactive
same,outcome,[9],inactive
same,outcome,[10],inactive
N#[N+]c1ccc2c(S(=O)(=O)[O-])cccc2c1O,AC50,[1],5.62 µM (active)
NC(=O)N=NC(N)=O,outcome,[7],inactive
same,outcome,[9],inactive
same,outcome,[10],inactive
c1ccc2c(c1)ccc1cc3c(ccc4ccccc43)cc12,AC50,[1],22.5 µM (active)
same,outcome,[7],inactive
same,outcome,[11],inactive
same,outcome,[9],inactive
same,outcome,[10],inactive
Cc1cc(C)c(C)cc1C,outcome,[7],inactive
same,outcome,[9],inactive
same,outcome,[10],inactive
c1ccc(-c2ccccn2)nc1,outcome,[1],inactive
CCCCCc1ccc(Cl)cc1,outcome,[7],inactive
same,outcome,[9],inactive
same,outcome,[10],inactive
C#CC1(O)CC[C@H]2[C@@H]3CCC4=CCCC[C@@H]4[C@H]3CC[C@@]21C (stereo partly specified),AC50,[1],43.8 µM (active)
same,outcome,[12],inactive
same,outcome,[13],inactive
same,AC50,[8],6.05 µM (active)
same,outcome,[11],inactive
same,AC50,[5],0.258 µM (active)
same,outcome,[5],inactive
COc1ccc2nc(N)sc2c1,AC50,[1],14.9 µM (active)
C=COCCCC,AC50,[6],25 µM (active)
S=C(NC1CCCCC1)NC1CCCCC1,AC50,[6],1.56 µM (active)
same,outcome,[8],inactive
same,outcome,[5],inactive
CCC(CC)C(=O)O,outcome,[13],inactive
CCCC(C)CCC(C)=O (stereo unspecified),outcome,[13],inactive
CN(C)c1ccc(C(=N)c2ccc(N(C)C)cc2)cc1,outcome,[7],inactive
same,AC50,[4],11.6 µM (active)
same,outcome,[5],inactive
same,AC50,[9],33.4 µM (active)
same,AC50,[10],59.1 µM (active)
same,outcome,[14],inactive
Cc1ccc(C2OC[C@@H]3OC(c4ccc(C)cc4)O[C@H]([C@H](O)CO)[C@@H]3O2)cc1 (stereo partly specified),outcome,[6],inactive
O=C(Cl)c1cc(C(=O)Cl)cc(C(=O)Cl)c1,AC50,[15],15 µM (active)
NC(=O)c1ccccc1O,outcome,[7],inactive
same,outcome,[9],inactive
same,outcome,[10],inactive
CC/C=C\C/C=C\C/C=C\CCCCCCCC(=O)O,outcome,[7],inactive
same,AC50,[5],25 µM (active)
same,outcome,[9],inactive
same,outcome,[10],inactive
same,outcome,[14],inactive
CC(CC=O)CCCC(C)(C)O (stereo unspecified),outcome,[1],inactive
same,outcome,[9],inactive
same,outcome,[10],inactive
same,outcome,[16],inactive
